# Measured values from the supplement of paper PMC11417369.
# The full ranking holds about 25,000 sequences; the median of “ln(normalized median fluorescence intensity)” is about 6.7, and the highest 2% start at about 10. This excerpt belongs to a sample that is enriched for the highest values.
# System: PfHDP1 homeodomain (GST-tagged)
# Assay: gcPBM binding intensity (ln(normalized median fluorescence intensity)); higher = stronger DNA binding
# How it was run: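 Binding intensity is the highest Masliner-normalised natural-log median intensity over replicate spots in either probe orientation. To obtain it, GST-tagged P. falciparum DNA-binding domains made in E. coli were incubated for 1 h on an Agilent 4 × 180k array of primer-extended double-stranded 36-bp intergenic genomic probes plus negative controls. Detection used Alexa488 anti-GST antibody with scanning at 488 nm.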
row,Sequence,gcPBM binding intensity (ln)
1,AATGTCCTTATTTGCACACACACATATAAGAAATTT [CACACA_site3186],10.6
2,TCTTTCTAAAGATGTAGTACAAAATAAATATAATAT [XGTACX_site6564],6.87
3,AATGAGGATATATACACACATACATTAAAAAAATAT [CACACA_site1849],6.67
4,TATATATTCATAAAGTGTACATGTTTATATATATAT [XGTACX_site7585],8.53
5,CATTATGTTGTAAATGCACACATACATATACACAGT [CACACA_site8990],9.81
6,TATATATAATATTATACACACATATATGCATAATAT [CACACA_site54],7.56
7,TACAACAATTTTTGCACACACCAAAACATAAAATAA [CACACA_site4964],10.3
8,AATTATATAAGCCACGCATGTGTGCATAAAAATACA [TGCATGCA_site114],10.9
9,AACAAACACAGACACACACACACACCCAAATGATTA [CACACA_site2431],6.98
10,TATATAATATAATGTAGTACATGTTTTATTTTTTAC [XGTACX_site7735],6.4
11,CATTTTTTTTTATAAATACACACGTACGGGTGCATA [CACACA_site1569],7.38
12,TGTTTGTAATTATGTATGCACTTTTTTGTATGTGTG [GTGCAC_site9668],7.52
13,ATAAAAATTTATATATGTACTTAATTTTTAATTTTT [XGTACX_site7482],5.98
14,TTTTTTAAAGTTTAAAGTACATATAAAAATATATAA [XGTACX_site5267],5.94
15,TTATAAAAATAATATCGTACAAATGACATAGATGAA [XGTACX_site2570],6.6
16,AGGTGCAAAAATAAAACATGCAAAAATAAAAATGAA [TGCATGCA_site502],10.7
17,AATATTTTTTTTTAAACATGCATATTTGCATTACCC [TGCATGCA_site437],8.67
18,CAAAAAAATGTGAAGGCATGCAAATATGTAAAATAA [TGCATGCA_site921],7.26
19,TATATGCCTATAAGAAGTACTGTGTAATGTAATATA [XGTACX_site8089],6.67
20,TATATCTTATTTAACACACACAAAGAAAATAGAAAA [CACACA_site3732],6.81

row,Sequence,gcPBM binding intensity (ln)
1,TAAAGATATAAATGCACACGTATTAAAAAAAAAATA [CACACA_site952],9.54
2,TATTTCTTTTGGTTGGTGCATAAAATAATACAATAT [GTGCAC_site9916],10.5
3,TTTTGAAAAAATTTTTATAAAAGAATAAAATTATTA [XGTACX_negctrl_site570],6.06
4,TATTCGAACAAAAATACATGCACATATGCATAATAA [TGCATGCA_site171],10
5,TAGTTTTTATATAGCACACATATTGTGATTATGTAT [CACACA_site1196],6.83
6,CAAATATATATGTTCACACATATAATTATTGTGAAA [CACACA_site4190],6.4
7,AAAATCTAATATAATGCACACATAAAAAAAAAATCA [CACACA_site8871],10.4
8,TAGACAAAATATAATGCACACTATTATTTTTATTTA [CACACA_site5508],10.4
9,AAAAAAGATAATTATGCACACACACCCACCCACCCA [CACACA_site8825],9.38
10,TATGTATATATATTAACACACAAAAAAAAAAAAAAA [CACACA_site1812],6.2
11,CTATATAAAAAAATTGCACACATAAATATATACATA [CACACA_site8325],9.87
12,ATATTTAAATTTTGCACACGCATATGAAATTAGGAC [CACACA_site1035],10.5
13,TGGAGGTCAGTTCACAGTACCCAGGAAATCTACGGA [XGTACX_site1995],5.93
14,AAATTACTAATGTGCACACATACTAACGTTTAAATA [CACACA_site3572],11.3
15,TTTTTAGTTAATTAAACACACAAAAAAAAAAATAAA [CACACA_site3930],6.4
16,TTTATGTGTATGTTTACACACATAAAAAAATATATG [CACACA_site3039],6.54
17,ATAATAAAATGGAGAGTGCATACATGTTTATTTTAT,7.7
18,AATGTATATTATTGCACACATATATAAAATTATGCT [CACACA_site1096],10.5
19,CACACGCACAGACACACACACACACGGATATAAATA [CACACA_site6301],7.76
20,TTTTTTTAATAGTGTGCACACAATATACAGAAAAAA [CACACA_site8399],11

row,Sequence,gcPBM binding intensity (ln)
1,TCTTTCCTTATTAAAACACACAAATACATTATTTAA [CACACA_site2147],6.7
2,TTTAAAATGGGACTTTGAAAAAAAAAAAAAAAAACA [TGCATGCA_negctrl_site111],6.1
3,AACAATTAGAACTTTGCACACTTCTATATATTTTGT [CACACA_site674],10.2
4,AATAGCTAGCTGTGCACACAAACATATTTTCCAAAT [CACACA_site880],10.3
5,AAGGAGAAATATTGCACACGTGCAAAATGGTATGAG [CACACA_site259],10.8
6,TTTTTTTTTATTATCATGCACACATTTTTTTTTTTT [CACACA_site2254],9.1
7,TATAAAAAAATAAAAGGAATATACTTGCAAAGGGTA [CACACA_negctrl_site1438],8.14
8,TATTTTATAATAGGCACACATATAAAAATATATATA [CACACA_site4127],6.57
9,TTTTTAAAATTTTTAAAAATATTATGTTAAATATAT [CACACA_negctrl_site415],6.29
10,TTTTATAATATTTAAAGTACATTCTAAAAATATAAT [XGTACX_site8033],6.01
11,TTTAGTTCATACTATGCACACTACGTATATTTTTAA [CACACA_site5484],8.95
12,ATGTTTTTTATTCTTCGTACGTATGAACGATAGTGT [XGTACX_site4225],6.71
13,TTTTTTTTTTTCAATAGTACTTTCCATTTACATATA [XGTACX_site3889],6.32
14,ATATATTATATTATATGTACTTAAAAAAGTGCAAAG [XGTACX_site318],9.16
15,ATATATATATAGTGCACACATATAAAATATATATAA [CACACA_site2745],10.8
16,ATAATATATTATTATAGTACTTTATTTTATTTTATG [XGTACX_site2387],6.65
17,AGCTCTTGTCATTTTGCACACACACCGGTATAGGTT [CACACA_site5654],10.4
18,AAAATATTTATATTTACACACACATAATACATATAT [CACACA_site32],6.84
19,ATAATAAAATAAATCACACATAATATAATGTAATAT [CACACA_site6144],6.49
